Only some compounds are listed: those with a hit (about 7.5% of all), similar ones and a draw of the others.
FLuc counter – inhibits or activates purified firefly luciferase, miR-21 counter-screen | Potency, µM (doses to about 57.5 µM), for inactives: at the top dose activity change, negative = inhibition, most hits filed as inhibitors | purified FLuc, Km substrates, luminescence inhibition | AID 588342 | 360,000 tested, 6.9% active;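 also: plate controls were vehicle for no effect and reference inhibitor for full effect; nearly all actives have a fitted effect of over 55% in size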
Target sequence (P08659 whole entry, looked up): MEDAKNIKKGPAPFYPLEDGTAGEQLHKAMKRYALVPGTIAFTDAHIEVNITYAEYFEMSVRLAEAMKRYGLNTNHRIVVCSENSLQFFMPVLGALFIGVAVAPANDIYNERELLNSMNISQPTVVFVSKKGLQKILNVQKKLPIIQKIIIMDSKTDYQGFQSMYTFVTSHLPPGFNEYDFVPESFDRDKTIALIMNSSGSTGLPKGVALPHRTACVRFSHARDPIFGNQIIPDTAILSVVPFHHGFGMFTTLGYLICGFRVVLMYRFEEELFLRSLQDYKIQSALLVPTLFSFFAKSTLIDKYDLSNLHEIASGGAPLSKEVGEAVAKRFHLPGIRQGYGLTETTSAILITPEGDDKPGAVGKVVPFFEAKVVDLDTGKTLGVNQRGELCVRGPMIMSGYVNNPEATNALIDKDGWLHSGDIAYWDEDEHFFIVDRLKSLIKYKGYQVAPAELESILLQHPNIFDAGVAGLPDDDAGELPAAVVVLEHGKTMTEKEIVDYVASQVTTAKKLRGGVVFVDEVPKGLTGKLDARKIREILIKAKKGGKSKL
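Biochemical qHTS of compounds, final roughly 60 µM downward over six points, against 10 nM purified firefly luciferase using Km concentrations of substrates (10 uM D-luciferin, 10 uM ATP) in Tris acetate pH 7.5 buffer; luminescence output.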
Rab9 prom act – activates the Rab9 promoter; Huh7 Rab9 promoter-luciferase reporter, luminescence, 24 h; AID 485297; Potency, µM (highest dose often 9.22 µM), for the others: at the highest dose activation, negative = inhibition, actives largely listed as activators; 320,000 tested, 2.8% active; also: % of control where 0% means no effect; nearly all actives have a fitted effect of over 60% in size
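Huh7 reporter line, Rab9 promoter upstream of luciferase. Compound exposure 24 h at 37 °C in reduced-serum medium with 10% FBS. Read-out: luminescence.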
SMN2 splice up – increases expression of the SMN2 splice variant; HEK293 SMN2-luciferase splicing reporter, luminescence, 30-36 h; Potency, µM (titrated, usually from 46.1 µM), for inactives: at the top dose activity change, positive = activation, most hits filed as activators; 210,000 tested, 2.8% active; AID 1458; also: % of control where 0% means no effect; nearly all actives have a fitted effect of over 55% in size
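HEK293 cells carry an SMN2 minigene-luciferase reporter in which exon 7 inclusion puts luciferase in frame. Cells were seeded at 2000 cells/well, attached for 10-12 hours, then exposed to compounds for 30-36 hours at 37C before ONE-Glo luminescence.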
NPC1 promoter act – activators of NPC1 promoter; Huh7 NPC1 promoter luciferase reporter, 24 h; Potency, µM (titrated, usually from 9.22 µM), inactives show top-dose activation, most hits filed as activators; 320,000 tested, 2.4% active; also: % of control where 0% means no effect; nearly all actives have a fitted effect of over 60% in size
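Quantitative HTS used a cell-based reporter: Huh7 cells stably bearing the NPC1 promoter upstream of luciferase were treated with compounds for 24 h, and promoter activation was read as luminescence.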
KinaseGlo FLuc – blocks Kinase-Glo luciferase, a counter-screen artifact; Q27757; Kinase-Glo luciferase, ATP luminescence, 8 min; Potency, µM (doses to about 38.3 µM), for the others: at the highest dose activity change, negative = inhibition, hits mostly inhibitors; 200,000 tested, 0.28% active; also: % is scaled to controls: 0 for no effect and ±100 for the full control effect; nearly all actives have a fitted effect of over 60% in size
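Compounds were added to a substrate mix at pH 7.2 (50 mM imidazole, 10 uM ATP, within the enzyme's linear range), followed by Kinase-Glo detection reagent; luminescence was measured after 8 minutes at ambient temperature.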
ELG1 genotox – inducers of genotoxicity in HEK293T ELG1-luciferase cells. HEK293T ELG1-luciferase reporter, luminescence, 16 h. Potency, µM (top dose mostly 46 µM), inactives show at the highest dose activity change, positive = activation, usual class: activators. 330,000 tested, 1.3% active; also: % of control where 0% means no effect; nearly all actives have a fitted effect of over 60% in size
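After overnight (16 hr) compound treatment at 37 °C, ELG1-luciferase HEK293T cells were lysed with ONE-Glo; luminescence quantified 30 min later at room temperature.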
The depositor's hits bear a star; ? = inconclusive; . = no result shown; [ ] = remark or other dose. Calls follow the shape of the dose curve; as a rule, active = well fitted curve in the direction sought with a large enough effect; inconclusive = small, poorly fitted or top-dose-only effect, or another doubt; inactive = no such curve, though single readings can be large; an effect the other way counts as inactive or inconclusive. Potency is read from the fitted curve at half-maximal effect.

SMILES	FLuc counter	Rab9 prom act	SMN2 splice up	NPC1 promoter act	KinaseGlo FLuc	ELG1 genotox
O=C(Nc1ccccc1C(=O)Nc1ccccc1)c1ccccc1F	0%	-3%	.	-3%	.	-1%
CCOc1ccc(-c2noc(-c3cccnc3)n2)cc1OC	13µM*	25%	-5%	?	-5%	12%
Cc1cccc(Nc2nc(-c3ccccn3)cs2)n1	1.7µM*	0.63µM*	3.2µM*	1.3µM*	-19%	0.82µM*
CCOc1ccccc1NC(=O)Cc1coc2c(C)c(C)ccc12	-15%	.	-3%	.	.	.
COc1ccc(/C=C/c2nnc(NC(=O)CSc3ccc(C)cc3)s2)cc1	?	30%	.	?	.	7%
CCN(c1ccc(NS(=O)(=O)c2cc(Cl)ccc2Cl)cc1)C(C)C	-2%	13%	-25%	0%	2%	5%
CC(C)c1ccc(OCc2ccc(C(=O)O)o2)cc1	0.43µM*	?	.	?	.	?
COc1ccc(NC(=O)CCN2C(=O)c3ccccc3C2=O)cc1	4%	4%	.	-5%	.	0%
COc1ccc(NC(=O)C(=O)NCC(c2ccc3c(c2)OCO3)N2CCN(C)CC2)cc1 (stereo not drawn)	0%	.	.	.	.	.
O=S(=O)(c1cccc2nonc12)N1CCN(c2ccc(F)cc2)CC1	27µM*	-8%	.	-1%	-1%	6%
O=C(COc1ccc(Cl)cc1)Nc1ncccn1	19µM*	16%	8%	13%	-6%	21µM*
COc1ccccc1OC(=O)c1ccc(S(=O)(=O)N(C)C)cc1	-19%	-2%	3%	-1%	-4%	-4%
CCOCCCNC(=O)C1CCN(c2cc(C)nc3c(-c4ccc(Cl)cc4)c(C)nn23)CC1	0%	.	11%	.	.	.
O=C(CCCOc1ccccc1)Nc1nc2ccccc2[nH]1	11µM*	?	.	?	-1%	?
CCOC(=O)c1csc(NC(=O)c2cc3ccccc3o2)n1	3.4µM*	?	.	?	.	?
O=C(N/N=C/c1ccc([N+](=O)[O-])o1)c1ccc2c(c1)OCO2	?	13%	.	-11%	.	-4%
Nc1nc(N)nc(-c2ccc(Cl)c(Cl)c2)n1	4.8µM*	?	.	2µM*	.	7%
O=C(O)CCNCC(=O)O	.	.	-3%[9.22 µM]	.	2%[7.66 µM]	.
C/C(=N\Nc1ccccn1)c1ccc(N2CCOCC2)cc1	13µM*	2.2µM*	14µM*	?	1%	?
Fc1cccc(CSc2ccc(-c3cccs3)nn2)c1	9.5µM*	.	.	.	.	.
CC(C)OC(=O)c1c(NC(=O)c2cccs2)sc2c1CCCC2	-1%	5%	-4%	3%	-7%	-7%
O=C1CCC(C(=O)Nc2cccc3ccccc23)N1 (stereo not drawn)	3%	-2%	7.9µM*	-2%	0%	3%
O=c1cc(-c2ccccc2)nc2cc(-c3ccco3)[nH]n12	3.4µM*	?	.	22%	.	16%
O=C(OCCOc1ccccc1Cl)c1ccc(-n2cnnn2)cc1	21µM*	6%	1%	1%	-4%	4%
CCCCNc1c(CN)cnc2cc(Cl)ccc12	.	.	-16%[9.22 µM]	.	-4%[7.66 µM]	.
CCN1CCN(S(=O)(=O)c2ccc(Cl)c(C(=O)NC3CC3)c2)CC1	4%	-5%	.	0%	.	2%
C[C@H]1COc2c(N3CCN(C)CC3)c(F)cc3c(=O)c(C(=O)NCc4ccco4)cn1c23	.	.	-4%	.	0%	.
C/C(=N\OC(=O)c1ccc(C)cc1)c1sc(C)nc1C	2.7µM*	-2%	-10%	-4%	-10%	0%

Bioassay records: PubChem, National Center for Advancing Translational Sciences (NCATS)
